# According to the supplement of paper PMC7695840:
# Where a name gives a salt, the structure may show the parent alone.
# System: Staphylococcus aureus MW2 delta-mecA (mecA-)
# Assay: normalized GFP fluorescence (growth of mecA- strain) (fraction of control range); higher = more growth of mecA- strain
# Settings: compound concentration: 150 uM; cefoxitin: subinhibitory; fluorescent label: GFP
# How it was run: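 Single-replicate 1536-well plates carried 150 μM compound (1.5% DMSO), onto which 5 µL/well of a 1:1 mix of pre-induced S. aureus MW2 cells was dispensed: gene-carrying cells tagged with DsRed and deletion cells tagged with GFP, in LB with a subinhibitory antibiotic dose set daily. Incubation ran 20 h at 37 °C, 90% humidity, unshaken, followed by DsRed (540/590) and GFP (485/520) reads. Per-plate scaling of each channel used single-strain control medians, and plates with high untreated ratios and rows with DsRed/GFP >10 were excluded.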
row,Structure (SMILES),normalized GFP fluorescence
1,C[C@]12CCC(=O)C=C1[C@@H]1C[C@@H]1[C@H]1[C@@H]3[C@@H]4C[C@@H]4[C@@]4(CCC(=O)O4)[C@@]3(C)CC[C@@H]12,0.162
2,CCOC(=O)[C@H](CCc1ccccc1)N[C@H]1CCc2ccccc2N(CC(=O)O)C1=O,-0.00401
3,CC1(C)[C@H](C(=O)O)N2C(=O)C[C@H]2S1(=O)=O,0.00608
4,COCC1=C(C(=O)OC(C)OC(=O)OC(C)C)N2C(=O)[C@@H](NC(=O)/C(=N\OC)c3csc(N)n3)[C@H]2SC1 (stereo not given in full),0.00501
5,C[C@@H]1O[C@@H]1P(=O)(O)O,0.142
6,Fc1ccc(C(c2ccc(F)cc2)N2CCN(C/C=C/c3ccccc3)CC2)cc1,0.0954
7,CCCc1nc(C(C)(C)O)c(C(=O)OCc2oc(=O)oc2C)n1Cc1ccc(-c2ccccc2-c2nnn[nH]2)cc1,0.0265
8,CN(C)[C@@H]1C(O)=C(C(N)=O)C(=O)[C@@]2(O)C(O)=C3C(=O)c4c(O)cccc4[C@@](C)(O)[C@H]3[C@H](O)[C@@H]12 [Oxytetracycline dihydrate],0.0661
9,CO[C@H]1C[C@@H]2CC[C@@H](C)[C@@](O)(O2)C(=O)C(=O)N2CCCC[C@H]2C(=O)O[C@H]([C@H](C)C[C@@H]2CC[C@@H](O)[C@H](OC)C2)CC(=O)[C@H](C)/C=C(\C)[C@@H](O)[C@@H](OC)C(=O)[C@H](C)C[C@H](C)/C=C/C=C/C=C/1C [Rapamycin (Sirolimus)],0.00415
10,CN1[C@@H]2CC[C@H]1C[C@@H](OC(=O)c1c[nH]c3ccccc13)C2 [Tropisetron],0.528
11,Cc1cccc(N(C)C(=S)Oc2ccc3ccccc3c2)c1,0.561
12,CCOC(=O)O[C@]1(C(=O)COC(=O)CC)CC[C@H]2[C@@H]3CCC4=CC(=O)C=C[C@]4(C)[C@H]3[C@@H](O)C[C@@]21C,0.129
13,CN1CCN(CC(=O)N2c3ccccc3C(=O)Nc3cccnc32)CC1,0.28
14,"CCOC(=O)C1=C(C)NC(C)=C(C(=O)OCC)C1c1ccccc1/C=C/C(=O)OC(C)(C)C [Lacidipine (Lacipil, Motens)]",0.112
15,Cc1cc(/C=C/c2ccc3cc(N(C)C)ccc3[n+]2C)c(C)n1-c1ccccc1,-0.0128
16,O=C(O)P(=O)(O)O,0.285
17,CCC(=O)O[C@@H](O[P@](=O)(CCCCc1ccccc1)CC(=O)N1C[C@H](C2CCCCC2)C[C@H]1C(=O)O)C(C)C [Fosinopril sodium (Monopril)],0.0781
18,COc1cccc2c1C(=O)c1c(O)c3c(c(O)c1C2=O)C[C@@](O)(C(=O)CO)C[C@@H]3O[C@H]1C[C@H](N)[C@H](O)[C@H](C)O1 [Doxorubicin (Adriamycin)],-0.0343
19,COC(=O)[C@H](c1ccccc1Cl)N1CCc2sccc2C1,0.0333
20,O=C(O)c1cc(-c2ccc(F)cc2F)ccc1O,0.0802

row,Structure (SMILES),normalized GFP fluorescence
1,COc1cccc2c1C(=O)c1c(O)c3c(c(O)c1C2=O)C[C@@](O)(C(=O)CO)C[C@@H]3O[C@H]1C[C@H](N)[C@@H](O)[C@H](C)O1,-0.00778
2,C=CCCCCCCCCC(=O)O,0.13
3,CCC1=C(C)CN(C(=O)NCCc2ccc(S(=O)(=O)NC(=O)N[C@H]3CC[C@H](C)CC3)cc2)C1=O,0.0961
4,CC1=C(C(=O)O)N2C(=O)[C@@H](NC(=O)[C@H](N)C3=CCC=CC3)[C@H]2SC1,0.00153
5,O=C(c1cc(Cc2n[nH]c(=O)c3ccccc23)ccc1F)N1CCN(C(=O)C2CC2)CC1 [Olaparib (AZD2281)],0.204
6,COCCc1ccc(OCC(O)CNC(C)C)cc1 (stereo not given),0.861
7,CO[C@@]1(NC(=O)Cc2cccs2)C(=O)N2C(C(=O)O)=C(COC(N)=O)CS[C@@H]21,0.00393
8,CCCCCOC(=O)Nc1nc(=O)n([C@@H]2O[C@H](C)[C@@H](O)[C@H]2O)cc1F [Capecitabine (Xeloda)],0.0511
9,CO[C@H]1C[C@@H]2CC[C@@H](C)[C@@](O)(O2)C(=O)C(=O)N2CCCC[C@H]2C(=O)O[C@H]([C@H](C)C[C@@H]2CC[C@@H](O)[C@H](OC)C2)CC(=O)[C@H](C)/C=C(\C)[C@@H](O)[C@@H](OC)C(=O)[C@H](C)C[C@H](C)/C=C/C=C/C=C/1C,0.0214
10,CO/N=C(\C(=O)N[C@@H]1C(=O)N2C(C(=O)OC(C)OC(C)=O)=C(COC(N)=O)CS[C@H]12)c1ccco1 (stereo not given in full),0.0118
11,C[C@@H](O)[C@H]1C(=O)N2C(C(=O)O)=C(SCCNC=N)C[C@H]12,-0.0325
12,Oc1c(Cl)cc(Cl)c(Cl)c1Cc1c(O)c(Cl)cc(Cl)c1Cl,0.11
13,CN(Cc1ccc(C(C)(C)C)cc1)Cc1cccc2ccccc12 [Butenafine HCl],0.11
14,Nc1nc2c(ncn2COC(CO)CO)c(=O)[nH]1,0.466
15,COc1cccc2c1C(=O)c1c(O)c3c(c(O)c1C2=O)C[C@@](O)(C(C)=O)C[C@@H]3O[C@H]1C[C@H](N)[C@H](O)[C@H](C)O1,-0.00425
16,O=C(CCCN1CC=C(n2c(=O)[nH]c3ccccc32)CC1)c1ccc(F)cc1,0.664
17,NC(=O)c1cccnc1 [Nicotinamide (Niacinamide)],0.478
18,CCOC(=O)C1=C[C@@H](OC(CC)CC)[C@H](NC(C)=O)[C@@H](N)C1,0.257
19,CCC(C)(C)c1ccc(CC(C)CN2C[C@@H](C)O[C@@H](C)C2)cc1 (stereo not given in full),0.099
20,Nc1ccn([C@@H]2O[C@H](CO)[C@@H](O)[C@@H]2O)c(=O)n1,0.00362
